Each molecule was assayed against T1, Aspartate--tRNA(Asp/Asn) ligase (Mycobacterium tuberculosis (strain ATCC 25618 / H37Rv)) (UniProt P9WFW3) (assay: Assay for Asp RNA synthetase-1 from Mycobacterium tuberculosis). Conditions: 30 µM.
T1 sequence (whole entry): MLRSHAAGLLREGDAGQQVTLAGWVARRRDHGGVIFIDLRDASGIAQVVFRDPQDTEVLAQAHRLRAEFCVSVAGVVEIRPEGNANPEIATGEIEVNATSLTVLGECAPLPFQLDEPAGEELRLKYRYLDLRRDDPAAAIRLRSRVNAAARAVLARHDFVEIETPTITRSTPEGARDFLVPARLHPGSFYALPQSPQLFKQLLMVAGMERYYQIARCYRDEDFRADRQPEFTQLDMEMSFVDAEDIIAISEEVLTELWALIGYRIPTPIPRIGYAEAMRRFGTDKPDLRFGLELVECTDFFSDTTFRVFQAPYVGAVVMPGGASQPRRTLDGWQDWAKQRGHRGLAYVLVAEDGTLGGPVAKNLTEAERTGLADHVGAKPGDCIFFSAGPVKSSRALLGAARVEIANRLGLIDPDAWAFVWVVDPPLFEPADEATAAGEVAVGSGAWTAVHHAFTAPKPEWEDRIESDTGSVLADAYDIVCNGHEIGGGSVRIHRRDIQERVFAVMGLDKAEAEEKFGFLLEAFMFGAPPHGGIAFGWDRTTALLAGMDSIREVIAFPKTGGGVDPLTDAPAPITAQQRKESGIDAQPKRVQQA
Assay type: functional
Design: scale not given: direction of the effect not stated beside the values

Row | SMILES | Percent Effect [%]
1 | NC(=O)c1ccc(S(=O)(=O)NC2CCN(Cc3ccccc3)C2=O)cc1 (stereo not given) | -5.17
2 | CCc1nc(C2CCCN2C(=O)CCc2ccc3c(c2)OCO3)no1 (stereo not given) | 3.41
3 | O=C(c1ncccn1)N1C[C@H]2CCC[C@@]2(COCc2cccnc2)C1 | 1.54
4 | O=C(c1ccc2c(c1)OCO2)N1CCN(c2cnccn2)CC1 | -4.12
5 | CCN(CC1CCCO1)C(=O)Nc1cc(OC)c(OC)cc1C (stereo not given) | -2.8
6 | COCC1CC2(CCN(Cc3cnn(C)c3)CC2)CN1c1ncccn1 (stereo not given) | -0.238
7 | Cc1cc(CN(C)C(=O)NC2CCN(Cc3ccccc3)C2)no1 (stereo not given) | 2.94
8 | CCN1CC2(CC1=O)CN(Cc1cnn(C)c1)CCN(C(=O)C(C)C)C2 (stereo not given) | -1.53
9 | CN(Cc1nccs1)c1nc(-c2ccccn2)nc2c1CCNCC2 | 2.26
10 | NC(=O)C1(c2cnccn2)CCCN1Cc1cc2ccccc2o1 (stereo not given) | 3.17
11 | CCC(=O)N1CCC(Cc2nccnc2Nc2ccccn2)CC1 | -0.309
12 | Cc1cc(CNc2cc(Cl)ccc2OCCS(C)(=O)=O)no1 | -2.26
13 | COc1nn(C)c2c1CCCN(C(=O)c1cc[nH]n1)C2 | 0.229
14 | COCc1nc(N(C)C)ncc1C(=O)NC(C)C | -0.697
15 | COCCOc1ccc(NC(=O)C2CCC2)cn1 | -1.46
16 | CC(=O)N1CCO[C@@H]2CN(C(=O)c3cc(C)oc3C)CC[C@@H]2C1 | 4.81
17 | CCN1C(=O)CCC12CCCN(Cc1nccs1)CC2 (stereo not given) | 2.52
18 | CN(C)C(=O)N1C[C@H](Oc2ccccn2)[C@H]2OCCC[C@H]21 | 2.67
19 | CC(C)OCCOCc1cccc(NC(=O)NCCn2ccnc2)c1 | 2.56
20 | CCC1CN(C(=O)c2ccc(=O)[nH]c2)CCC(=O)N1Cc1ccccc1 (stereo not given) | -4.62

These molecules were tested against Shiga toxin 2 (Escherichia coli O157:H7) (UniProt P09385+P09386) (assay: E. coli 0.157:H7 Shiga Toxin SOP - stx2 screening assay). Conditions: 30 µM.
Assay type: functional
Design: scale not given: direction of the effect not stated beside the values

Row | SMILES | Percent Effect [%]
21 | CC(C)c1nc(C2CCCN2CC(=O)N2CCc3ccccc32)no1 (stereo not given) | 10.6
22 | CN(Cc1cnn(C)c1)C(=O)NCc1nnc2n1CCC2 | 4.62
23 | Cc1ncc(CNC(=O)CCc2cccc(F)c2)c(C2CCCN2C)n1 (stereo not given) | -9.03
24 | COc1ccc(CC(=O)N2CCCC2Cn2cccn2)cc1F (stereo not given) | 15.1
25 | Cc1nc(CCNC(=O)NC2CCN(c3ncccn3)CC2)cs1 | -10
26 | Cc1ncccc1O[C@H]1CCN(C(=O)c2cccs2)CC[C@@H]1O | 6.92
27 | CNS(=O)(=O)Cc1ccc(CNC(=O)c2cccc(C)n2)cc1 | -5.04
28 | Cc1cc(NC(=O)c2nc(N3CCCC3)ncc2Cl)nc(C(C)C)n1 | -23.7
29 | CCN1CCN(C2CCN(Cc3nc4ccccc4o3)CC2)C1=O | 21.6
30 | CNC(=O)c1ccc(C2CN(C(=O)COC)CCO2)nc1 (stereo not given) | 1.8
31 | Cc1cc(C)c(CNC(=O)N(C)CC2CCCCO2)c(=O)[nH]1 (stereo not given) | 28.8
32 | O=C(c1ccc(F)cc1)N1C[C@@H]2OCCN(c3ncccn3)[C@@H]2C1 | -4.11
33 | CCn1ccnc1-c1nc2cc(S(=O)(=O)N3CCCC3)ccc2n1C | -15.7
34 | Cc1nnc(N2CC[C@H]3C[C@H](C(=O)N4CCOCC4)O[C@H]3C2)s1 | -4.69
35 | COCCC(=O)N1CCN(C)c2ncccc2C1 | -19.6
36 | COc1ccc(C)cc1CSCCn1nc2ccccn2c1=O | 6.71
37 | Cc1nc(Nc2ncccn2)cc(C2CCCN2C2CCOCC2)n1 (stereo not given) | -0.835
38 | O=C(Nc1ccccc1)c1nn(C2CCS(=O)(=O)C2)c2c1CCCC2 (stereo not given) | 4.6
39 | Cc1cc(NCc2cccnc2)n2nc(C)cc2n1 | 13.8
40 | Cc1nn(C)cc1CN1CCC(C2Nc3ccccc3S(=O)(=O)N2)CC1 (stereo not given) | 14.6

Row | SMILES | Percent Effect [%]
41 | NC(=O)c1ccc(S(=O)(=O)NC2CCN(Cc3ccccc3)C2=O)cc1 (stereo not given) | 5.52
42 | CCc1nc(C2CCCN2C(=O)CCc2ccc3c(c2)OCO3)no1 (stereo not given) | 6.69
43 | O=C(c1ncccn1)N1C[C@H]2CCC[C@@]2(COCc2cccnc2)C1 | -6.19
44 | O=C(c1ccc2c(c1)OCO2)N1CCN(c2cnccn2)CC1 | -14.6
45 | CCN(CC1CCCO1)C(=O)Nc1cc(OC)c(OC)cc1C (stereo not given) | -9.12
46 | COCC1CC2(CCN(Cc3cnn(C)c3)CC2)CN1c1ncccn1 (stereo not given) | -22.6
47 | Cc1cc(CN(C)C(=O)NC2CCN(Cc3ccccc3)C2)no1 (stereo not given) | -10.9
48 | CCN1CC2(CC1=O)CN(Cc1cnn(C)c1)CCN(C(=O)C(C)C)C2 (stereo not given) | -10.1
49 | CN(Cc1nccs1)c1nc(-c2ccccn2)nc2c1CCNCC2 | -12.4
50 | NC(=O)C1(c2cnccn2)CCCN1Cc1cc2ccccc2o1 (stereo not given) | 11.4
51 | CCC(=O)N1CCC(Cc2nccnc2Nc2ccccn2)CC1 | 11.3
52 | Cc1cc(CNc2cc(Cl)ccc2OCCS(C)(=O)=O)no1 | -0.408
53 | COc1nn(C)c2c1CCCN(C(=O)c1cc[nH]n1)C2 | -2.49
54 | COCc1nc(N(C)C)ncc1C(=O)NC(C)C | -16.3
55 | COCCOc1ccc(NC(=O)C2CCC2)cn1 | -10.4
56 | CC(=O)N1CCO[C@@H]2CN(C(=O)c3cc(C)oc3C)CC[C@@H]2C1 | -5.49
57 | CCN1C(=O)CCC12CCCN(Cc1nccs1)CC2 (stereo not given) | 1.68
58 | CN(C)C(=O)N1C[C@H](Oc2ccccn2)[C@H]2OCCC[C@H]21 | -3.38
59 | CC(C)OCCOCc1cccc(NC(=O)NCCn2ccnc2)c1 | -31.1
60 | CCC1CN(C(=O)c2ccc(=O)[nH]c2)CCC(=O)N1Cc1ccccc1 (stereo not given) | 5.03

— ChEMBL document CHEMBL3988442, “University of Dundee, Small-Polar-MMV Screening Library” (2021)
